Data taken from PubChem BioAssay AID1868 (National Center for Advancing Translational Sciences (NCATS), 2009).
In all, about 270,000 compounds went through this assay and about 20 (0.007%) were called active. Calls follow the shape of the dose curve; as a rule, active = well fitted inhibition curve with a large enough effect; inconclusive = small, poorly fitted or top-dose-only effect, or effect the other way; inactive = flat fitted curve, though single readings scatter. These entries were drawn from the full list.

Each molecule was assayed against Galactokinase (Homo sapiens) (UniProt P51570) (assay: qHTS Assay for Inhibitors of Human Galactokinase (GALK)). Conditions: Purified GALK, Kinase-Glo residual ATP luminescence; series mostly up to 57.5 µM.
Chain of Galactokinase (Homo sapiens) (P51570 whole entry, looked up): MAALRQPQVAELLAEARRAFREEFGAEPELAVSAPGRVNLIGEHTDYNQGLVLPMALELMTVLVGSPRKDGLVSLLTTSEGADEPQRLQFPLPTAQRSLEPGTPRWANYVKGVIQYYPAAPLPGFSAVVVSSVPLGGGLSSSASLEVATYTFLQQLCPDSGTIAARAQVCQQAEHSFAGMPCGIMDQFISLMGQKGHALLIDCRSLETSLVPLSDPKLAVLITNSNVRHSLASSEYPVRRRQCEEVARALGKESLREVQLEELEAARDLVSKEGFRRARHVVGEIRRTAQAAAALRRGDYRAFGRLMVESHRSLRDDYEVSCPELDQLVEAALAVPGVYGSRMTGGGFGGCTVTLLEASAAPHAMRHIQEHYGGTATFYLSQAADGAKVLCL
Source text: NIH Molecular Libraries Probe Production Centers Network [MLPCN] NIH Chemical Genomics Center [NCGC] MLPCN Grant: R03 MH085689-01 Assay Submitter (PI): Kent Lai (University of Utah School of Medicine, 50 N Mario Capecchi Drive, Salt Lake City, UT 84132) NCGC Assay Overview: Inherited deficiency of galactose-1-phosphate uridyltransferase (GALT) can result in a potentially lethal disorder called Classic Galactosemia (OMIM 230400). Several lines of evidence indicate that an elevated level of galactose-1-phosphate (gal-1-p), the product of galactokinase (GALK), is a major, if not sole, pathogenic mechanism in patients with classic galactosemia. Therefore, finding inhibitors of GALK is a potential novel therapy for this inherent metabolic disease and is the long term goal of this project. GALK (provided by the assay submitter) was assayed using ATP and D-(+)-Galactose (Sigma-Aldrich cat# G0750) as substrates. Promega Kinase-Glo Plus (cat# V3774) technology was used to detect the residual ATP following kinetic reaction. Briefly, the Kinase-Glo Plus contains Ultra-Glo [2] luciferase and D-luciferin which generates a bioluminescence signal from the remaining ATP.
NCGC Assay Protocol Summary: Three uL/well of ATP-buffer solution (35 uM ATP, 20mM HEPES pH8.0, 5 mM MgCl2, 60 mM NaCl, 1 mM DTT, 0.01% BSA final concentration) was dispensed into 1536-well, assay plates (Greiner, solid white medium-binding plates) with Aurora Discovery BioRAPTR Flying Reagent Dispenser (FRD; Beckton-Dickenson). Compound solution (23 nL) was transferred to the assay plate using the Kalypsys 1536-pin tool. One uL/well GALK-galactose solution (5 nM GALK, 100 uM galactose, 20 mM HEPES pH8.0, 5 mM MgCl2, 60 mM NaCl, 1 mM DTT, 0.01% BSA final concentration) was then added using the FRD yielding a total kinase reaction volume of 4 uL/ well. After 1 hour of room temperature incubation, 4 uL Kinase-Glo Plus reagent was added for a final assay volume of 8 uL/ well. Luminescence was detected with the ViewLux plate reader (Perkin Elmer, Waltham, MA) after 10 min incubation using a 1 sec exposure time and 2x binning.

outcome, inactive:
O=C(c1ccco1)N1CCN(C(=O)c2cc(-c3ccccc3F)no2)CC1
CCOC(=O)c1csc(CCNC(=O)c2oc3c(Cl)cc(C)cc3c2C)n1
COc1ccc(NC(=O)C/C(C)=N/NC(=O)c2cnccn2)cc1Cl
COc1ccc(/C=N/Nc2ccccc2C(=O)O)cc1
Cc1ccc(CNC(=O)C(=O)c2cn(CC(=O)N3CCOCC3)c3ccccc23)cc1
COc1ccc(C)cc1N(CC(=O)N1CCCC1)S(=O)(=O)c1ccccc1
CC(c1ccccn1)N(C)C(=O)c1ccc2nc(Cc3cccc(Cl)c3)oc2c1 (configuration not stated)
COc1ccc(OC)c(/C(C)=N\NC(=O)c2cc3cc(Cl)ccc3n2C)c1
O=C(O)c1ccccc1NC(=O)c1ccccc1-c1ccccc1C(=O)O
CCS(=O)(=O)Nc1ccc(C(=O)NCCSc2ccccc2)cc1
O=C(NCCc1ccc(Cl)cc1)c1cccc(N2CCCC2=O)c1
Cc1cc(=O)n2nc(N3CCCC(C(=O)NCc4ccc(Cl)cc4)C3)sc2n1 (configuration not stated)
Cc1ccc(C)c(S(=O)(=O)N2CCCOC2CNC(=O)C(=O)NC2CCCCC2)c1 (configuration not stated)
COc1ccc(C(=O)CCc2ccccc2O)c(OC)c1
O=C(/C=C/c1ccco1)NC(=S)N1CCCCC1
CN(Cc1cnccn1)C(=O)c1cc(COc2cccc(C(F)(F)F)c2)on1
O=C(N/N=C/c1c[nH]c2ccccc12)c1ccccc1O
Oc1ccccc1C1=NN(c2ccccc2)C(c2ccccc2)C1 (configuration not stated)
CCCN1CCn2c3c(c4cc(Br)ccc42)CCCC31 (configuration not stated)
COC(=O)c1cc(NS(=O)(=O)c2ccc3c(c2)c(=O)n(C)c(=O)n3C)cc(C(=O)OC)c1
CC(=O)c1ccc(S(=O)(=O)NCc2nnnn2-c2ccccc2)cc1
COc1cccc2[nH]c(C(=O)NCCc3ccccc3)cc12
Cc1cccnc1CC(C)NC(=O)c1cc(COc2cncc(Cl)c2)on1 (configuration not stated)
COc1ccc(N2CCN(C(=O)c3cccs3)CC2)cc1
Cc1onc(C(=O)Nc2ccc3c(c2)OCO3)c1[N+](=O)[O-]
C/C(=N\Nc1nncc2ccccc12)c1ccc(Cl)c([N+](=O)[O-])c1
CC(=O)c1ccc(NC(=O)CCNS(=O)(=O)c2cc(Br)cnc2N)cc1
COc1ccccc1CCNC(=O)c1c(C)nn(CC(C)C)c1Cl
Cn1c(NC(=O)c2ccccc2)nc2ccccc21
C=CCNC(=S)/N=c1/ccccn1Cc1ccccc1
CCCCc1nc2cc(C(=O)N3CCCCC3CCO)ccc2o1 (configuration not stated)
COc1cccc(OCc2cc(C(=O)N3CCN(C(=O)c4ccco4)CC3)no2)c1
CCOc1ccc(C2C(C#N)=C(N)N(N(C)C)C3=C2C(=O)CCC3)cc1 (configuration not stated)
CC(=O)c1cccc(NC(=O)CN2C(=O)c3cccnc3Oc3ccc(Cl)cc32)c1
O=C(CN1CCN(S(=O)(=O)c2cc(Cl)ccc2Cl)CC1)c1ccc(O)c(O)c1
COc1ccccc1CCCNC(=O)C1CCC(=O)N(CCN2CCOCC2)C1 (configuration not stated)
COc1ccc(CCNCc2c(-c3ccccc3)n(C)c3ccccc23)cc1
CCn1nnnc1SCC(=O)Nc1ccc(N(C)C)cc1
O=C(CN1CCCCCC1)Nc1ccc(Br)cc1[N+](=O)[O-]
COCCNC(=O)c1ccc2nc(Cc3ccc(OC)c(OC)c3)oc2c1
CCOc1ccc(C(=O)CCN2CCOCC2)cc1
O=C(c1cc(COc2ccc(F)c(F)c2)on1)N1CCOCC1
Cc1cc(Br)ccc1NC(=S)NC1CCCC1
CC(C)c1ccc(NC2CCCN(C(=O)c3ccncc3)C2)cc1 (configuration not stated)
CC(=O)c1ccc(OC(=O)N2CCOCC2)cc1
CCC(=O)Nc1ccc2nn(-c3ccc(F)cc3)nc2c1
C=CCc1cccc(/C=N/NC(=O)COc2ccc(-n3cnnn3)cc2)c1O
O=C(Cc1cccs1)Nc1ccc([N+](=O)[O-])cc1
COc1ccc(N2CCN(C3CCCCC3NS(=O)(=O)c3ccccc3)CC2)cc1 (configuration not stated)
CN(C)CCCNC(=S)N1CCC(c2nc3ccccc3[nH]2)CC1
COc1ccc(OCc2cc(C(=O)NCC3(C)COC3)no2)c(Cl)c1
O=C(N/C(=C\c1ccc([N+](=O)[O-])cc1)C(=O)N1CCCCC1)c1ccco1
c1ccc(-c2ccc(OCCN3CCOCC3)cc2)cc1
COc1cc(C(=S)N2CCOCC2)cc(OC)c1OC(=O)c1ccc([N+](=O)[O-])cc1[N+](=O)[O-]
Cc1ccc(-c2noc(C3CCCN(C(=O)c4cccc(Cl)c4)C3)n2)o1 (configuration not stated)
C/C(=N\NC(=O)c1ccoc1C)c1ccccc1O
Cc1ccc(CNC(=O)C(=O)c2cn(CC(=O)N3CCCC3)c3ccccc23)cc1
